The record followed here is PubChem BioAssay AID1942 (Johns Hopkins Ion Channel Center, 2009).

Among all 2,400 compounds or so, about 580 (24%) were called active. These entries were drawn from the full list. A number with no mark means an inactive call.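 The calls were made as follows: active = activity change at or above the mean plus 3 SD of buffer wells without dofetilide, per plate; inactive = the rest.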

Chain of Potassium voltage-gated channel subfamily KQT member 2 (Rattus norvegicus) (O88943 whole entry, looked up): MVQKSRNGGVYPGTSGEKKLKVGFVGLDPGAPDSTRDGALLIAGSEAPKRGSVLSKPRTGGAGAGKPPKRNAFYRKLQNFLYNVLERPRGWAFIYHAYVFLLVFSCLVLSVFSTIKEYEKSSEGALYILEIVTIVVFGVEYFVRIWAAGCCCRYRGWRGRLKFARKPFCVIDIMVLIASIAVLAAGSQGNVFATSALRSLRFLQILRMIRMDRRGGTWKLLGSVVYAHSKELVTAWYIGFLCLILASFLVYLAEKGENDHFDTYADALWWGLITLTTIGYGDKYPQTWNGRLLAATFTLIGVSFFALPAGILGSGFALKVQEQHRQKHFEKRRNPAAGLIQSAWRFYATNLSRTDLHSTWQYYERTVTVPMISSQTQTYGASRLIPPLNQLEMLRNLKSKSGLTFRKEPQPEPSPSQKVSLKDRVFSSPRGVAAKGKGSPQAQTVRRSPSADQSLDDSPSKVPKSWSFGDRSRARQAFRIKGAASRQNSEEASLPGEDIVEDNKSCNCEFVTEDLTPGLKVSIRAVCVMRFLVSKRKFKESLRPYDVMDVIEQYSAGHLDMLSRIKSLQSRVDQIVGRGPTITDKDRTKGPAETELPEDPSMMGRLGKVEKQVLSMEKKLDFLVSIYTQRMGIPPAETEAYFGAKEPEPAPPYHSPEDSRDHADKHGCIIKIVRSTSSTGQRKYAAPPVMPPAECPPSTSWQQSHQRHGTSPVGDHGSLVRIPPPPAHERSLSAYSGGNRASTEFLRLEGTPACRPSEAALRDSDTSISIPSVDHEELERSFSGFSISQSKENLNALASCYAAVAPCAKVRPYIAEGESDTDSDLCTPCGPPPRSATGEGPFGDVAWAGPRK

The experiment addresses Potassium voltage-gated channel subfamily KQT member 2 (Rattus norvegicus) (UniProt O88943). In words: rat KCNQ2 channel activation by compounds alone, confirmation, counter-screen for hERG block protector project, cell-based, CHO, FluxOR thallium flux (AID 1942).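 Also: normalized value minus buffer-control mean plus three SD of buffer wells.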 Particulars: CHO-KCNQ2 cells, FluxOR thallium flux fluorescence; at 10 µM; stronger effect = higher value. In general terms: Counterscreens check selectivity or assay interference.
Turning to `O=C(c1ccccc1)N1CCc2ccccc21`, the activity change, less the hit threshold was -14.8%.
On to `CC1=NN(c2nc(-c3ccccc3)cs2)C(=O)C1N=Nc1ccccc1` (centres undefined), for which the activity change, less the hit threshold was -28%.
Regarding `O=C(O)c1ccc(CNC(=O)C23CC4CC(CC(C4)C2)C3)cc1`, the activity change, less the hit threshold is -18.2%.
Turning to `C=CCc1cccc(C2Nc3ccccc3C(=O)N2O)c1O` (centres undefined), the activity change, less the hit threshold was -12.4%.
Consider `COc1cc(OC)c(C2=NOC(C(=O)Nc3ccc4c(c3)OCO4)C2)cc1Cl` (centres undefined), for which the activity change, less the hit threshold is -22.1%.
For `Cc1cccc(C(=O)NC(=S)N2CCc3ccccc3C2)c1` the value was 20.8% (active); for `COC(=O)Sc1nnc(-c2ccc(Br)cc2)o1`, -1.8%.
For `Cc1ccc(C(C)C)c(OCc2n[nH]c(=S)o2)c1` the value was 10.8% (active); for `O=C(COc1ccccc1[N+](=O)[O-])Nc1cc(Cl)ccc1C(=O)O`, -11.3%; for `Cc1cccc(-n2c(=S)[nH]c3sc4c(c3c2=O)CCc2ccccc2-4)c1`, -19.9%.
Regarding `C/C(=N\NC(=O)c1cc2ccccc2cc1O)c1cc2ccccc2o1`, the activity change, less the hit threshold was 82% (active).
Turning to `O=C(/C=C/Nc1ccccc1)C(F)(F)F`, the activity change, less the hit threshold is -19.8%.
On to `O=C(O)c1ccc2c3n(nc2c1)-c1ccc(Cl)cc1CO3`, for which the activity change, less the hit threshold is -11.6%.
For the compound `COc1cccc(C=NCC(C)N=Cc2cccc(OC)c2O)c1O` (centres undefined), the activity change, less the hit threshold is -2.9%.
Regarding `CCn1cc(C(=O)NCCN(C)C)c(=O)c2cc(F)c(N3CCN(C)CC3)cc21`, the activity change, less the hit threshold was -23.9%.
For `CCc1ccc(NC(=S)NC(=O)c2c(-c3ccccc3Cl)noc2C)cc1` the value was -17.1%; for `O=C(CCn1c(=S)[nH]c2cc3c(cc2c1=O)OCO3)NCc1ccc(Cl)cc1`, -10.2%; for `COc1ccc(CNC(=O)C2CCCN2)cc1OC` (centres undefined), -26.1%.
`CCCc1nc(SCC(=O)Nc2cc(C)on2)c2ccccc2n1`: the activity change, less the hit threshold was -19.7%.
For `Cc1cc(SC#N)cc(C)c1NC(=O)CCl`, the activity change, less the hit threshold is 19.1% (active).
As for `COc1ccccc1Cn1c(=S)[nH]c2ccc(Br)cc2c1=O`, the activity change, less the hit threshold is -7.4%.
As for `COc1cc(OC)cc(C(=O)NC(=S)N(Cc2ccccc2)C(C)C)c1`, the activity change, less the hit threshold is 31.3% (active).
Consider `Cc1c(C)n(CCN(C)C)c2ccc(C(=O)OCCN(C)C)cc12`, for which the activity change, less the hit threshold is -12.7%.
Regarding `COc1ccc(NC(=O)CN2C(=O)S/C(=C/c3cccn3-c3ccc(C(=O)O)cc3)C2=O)cc1`, the activity change, less the hit threshold was -22.6%.
`COc1ccc(-c2cc(=O)oc3cc(OCC(C)=O)ccc23)cc1`: the activity change, less the hit threshold is -20.9%.
In the case of `Cc1csc2c(N3CCCCC3)ncnc12`, the activity change, less the hit threshold is 3.5% (active).
Then `O=C(O)CCCNC(=O)c1nn(Cc2ccccc2)c(=O)c2ccccc12`, with -5.2%; and `CCOC(=O)c1sc2ncnc(NCc3ccco3)c2c1C`, with 51.8% (active).
Take `CC(C)(C)NC(=O)C(=O)NNC(=O)c1ccccc1`: the activity change, less the hit threshold is -9.7%.
Consider `O=C(O)c1sccc1OCc1ccccc1`, for which the activity change, less the hit threshold was -0.9%.
In the case of `Cc1cc(O)c(/C=N/OCc2ccc(Cl)cc2Cl)c(=O)o1`, the activity change, less the hit threshold was -19.1%.
For the compound `CCN1C(=O)/C(=C\c2ccc(-c3cccc(C(=O)OC)c3)o2)SC1=Nc1ccc(C(=O)O)cc1`, the activity change, less the hit threshold was -22.8%.
On to `O=c1[nH]c(=O)n(CCc2ccc(F)cc2)c(O)c1C=NCc1ccc2c(c1)OCO2`, for which the activity change, less the hit threshold was -22.5%.
On to `Cc1cccc(/C=C/C(=O)c2cc(Br)ccc(=O)c2O)c1`, for which the activity change, less the hit threshold is 3% (active).
For the compound `Cc1cccnc1NC(=O)c1csnn1`, the activity change, less the hit threshold was -13.6%.
As to `CSc1nc2sc3c(c2c(=S)[nH]1)CC(C)(C)OC3`, the activity change, less the hit threshold is 73.2% (active).
Then `COC(=O)C1=NN(C(=O)c2ccc(Cl)cc2)C(O)(c2ccccc2)C1` (centres undefined), with 76.9% (active).
As for `C=CCNC(=O)CC(=O)N/N=C/c1cccs1`, the activity change, less the hit threshold is -10.2%.
As for `CCCOc1ccc(C(=O)NNC(=S)NC(=O)c2cccs2)cc1`, the activity change, less the hit threshold is -34.1%.
As for `CCOc1ccc(CCNC(=O)Nc2ccccc2C)cc1OCC`, the activity change, less the hit threshold is -14.3%.
For the compound `Cc1cc(C(=O)N/N=C/c2ccc(O)c([N+](=O)[O-])c2)n[nH]1`, the activity change, less the hit threshold is -19.6%.
For `CCCCCCCCCCn1c2c(c(=N)c3c1CCC3)CCC2`, the activity change, less the hit threshold is 26.3% (active).
`CCC(C)c1ccccc1NC(=S)NC(=O)c1ccco1` (centres undefined): the activity change, less the hit threshold was 60.2% (active).
`Cc1cccc(C(=O)NC(=S)N(C)C2CCCCC2)c1`: the activity change, less the hit threshold is 18.5% (active).
In the case of `CNC(=O)c1c(O)c2cccc3c2n(c1=O)CC3`, the activity change, less the hit threshold was -22.2%.
`CC(C)(C)c1ccc(Cn2nc(CC(=O)O)c3ccccc3c2=O)cc1`: the activity change, less the hit threshold is -4.4%.
On to `CCN1C(=O)/C(=C/c2ccc(C)s2)NC1=S`, for which the activity change, less the hit threshold was 36.1% (active).
Consider `CCOC(=O)Cc1csc(NC(=S)NC(=O)c2ccc(Cl)cc2)n1`, for which the activity change, less the hit threshold was -7.1%.
Then `O=C(CSc1nc(N2CCCCC2)nc(N2CCCCC2)n1)c1ccccc1`, with 31.5% (active); and `Cc1ccc(-n2nc3ccc(N)cc3n2)c(C)c1`, with -29.1%.
With `Cc1c(-c2ccn[nH]2)cc(NC(=O)c2ccc(Cl)cc2)c(=O)n1N`, the activity change, less the hit threshold was -24.4%.
For the compound `Cc1ccc(C)c(NC(=O)C2C3CCCC2C3c2ccccc2)c1` (centres undefined), the activity change, less the hit threshold was -4.2%.
Regarding `C/C(=C/CCC(C)C1CCC2(C)C3CCC4C(C)(C)C(=O)CCC4(C)C3=CCC12C)C(=O)O` (centres undefined), the activity change, less the hit threshold was -17.4%.
With `CCOC(=O)c1cc2c(nc1NC(=S)NCc1ccccc1)CCCC2`, the activity change, less the hit threshold is -13.9%.
Consider `CC(=O)c1c(C)nc(C)nc1NC(=O)C(C)C`, for which the activity change, less the hit threshold was -17.2%.
Turning to `Cc1cc(SCC(=O)c2cccc([N+](=O)[O-])c2)nc(=O)[nH]1`, the activity change, less the hit threshold was -15.5%.
In the case of `CCN1CCN(C(=O)c2ccc(Cn3c(=O)[nH]c4cc(OC)c(OC)cc4c3=O)cc2)CC1`, the activity change, less the hit threshold was -7.7%.
Take `COc1ccc(-c2oc3ccccc3c(=O)c2OC(C)=O)cc1`: the activity change, less the hit threshold is 7.3% (active).
Take `CCCN1Cc2cccc(C(=O)NCc3cccs3)c2C1=O`: the activity change, less the hit threshold was -23.8%.
As to `CC(=O)Nc1ccc(NC(=O)CSc2ncc(C(=O)Nc3ccc(Cl)cc3)c(=O)n2C)cc1`, the activity change, less the hit threshold was -4.1%.
`Cc1onc(-c2ccccc2)c1C(=O)NC(=S)Nc1sc2c(c1C#N)CCCC2`: the activity change, less the hit threshold is -12.6%.
Take `COc1ccc(-c2cc(C(=O)Nc3ccccc3SC)no2)cc1`: the activity change, less the hit threshold was -15.3%.
`CCN(/N=C/c1ccc(Cl)cc1)c1cc(=O)n(C)c(=O)[nH]1`: the activity change, less the hit threshold is -19%.
For `O=C(CSc1ccccc1)N1CCN(S(=O)(=O)c2cccs2)CC1`, the activity change, less the hit threshold was -6.8%.
Take `O=C(NCCOC(=O)c1ccc([N+](=O)[O-])cc1)c1cccnc1`: the activity change, less the hit threshold was -12.2%.
Then `CCCCOC(=O)c1ccc(NC(=S)NC(=O)c2c(Cl)cnn2C)cc1`, with -10%; and `CC1(OC(=O)C2CCCC2)C(=O)C=C2C=C(c3ccc(C#N)cc3)OC=C2C1=O` (centres undefined), with -18.1%; and `COc1ccc(/C=N/NC(=O)C(=O)N2CCCC2)cc1`, with -5%.
For `COC(=O)c1c(NC(=O)CN2CCOCC2)sc2c1CCC(C)C2` (centres undefined), the activity change, less the hit threshold was -9.9%.
Consider `CCOC(=O)Cc1csc(NC(=S)NC(=O)C(C)(C)C)n1`, for which the activity change, less the hit threshold is -1.3%.
For `N/C(=N\OS(=O)(=O)c1cccc([N+](=O)[O-])c1)c1ccncc1` the value was 1.3% (active); for `CC(C)[C@H](NC(=O)OC(C)(C)C)C(=O)NCC1CCC(C(=O)N[C@@H](Cc2ccccc2)C(=O)O)CC1` (some centres undefined), -10.4%.
In the case of `COc1cccc(N=Nc2ccc(O)c3ncccc23)c1`, the activity change, less the hit threshold was -7.4%.
Take `COc1ccc(OCC(=O)NNC(=O)C(=O)Nc2cc(OC)ccc2OC)cc1`: the activity change, less the hit threshold is 15.9% (active).
For `COc1cccc(C(=O)NC(=S)Nn2cnnc2)c1OC`, the activity change, less the hit threshold was -19.6%.
Turning to `CC(C)Cc1nnc(NC(=O)Cc2ccccc2[N+](=O)[O-])s1`, the activity change, less the hit threshold is -18.1%.
As to `CCC(C)NC(=O)c1c(-c2cc(Cl)c(OC)c(Cl)c2)noc1C` (centres undefined), the activity change, less the hit threshold is -12.6%.
On to `O=[N+]([O-])c1ccc(Nc2ccc(Cl)cc2)nc1`, for which the activity change, less the hit threshold is 3.5% (active).
On to `CSc1nc2ccc(S(=O)(=O)N3CCc4ccccc43)cc2s1`, for which the activity change, less the hit threshold is -21.8%.
For `CCC(=O)N1CCCc2ccccc21` the value was -20.5%; for `COc1ccccc1C(=O)NNC(=O)C(=O)NC(C)(C)C`, 16.8% (active); for `CC(C)OC(=O)C1CC(C)(O)C(=O)C(C(=O)OC(C)C)C1c1ccc([N+](=O)[O-])cc1` (centres undefined), -20.5%.
For `CC(C)CN1C(=O)/C(=C/c2ccco2)NC1=S` the value was -20.7%; for `CC(C)(C)c1csc(NNC(=O)c2ccc(Cl)cc2)n1`, -7.6%.
Turning to `N/C(=N\OCc1ccccc1)c1nonc1N`, the activity change, less the hit threshold is -14.5%.
With `C=CCSC1=C(C#N)C(c2ccccc2)CC(=O)N1` (centres undefined), the activity change, less the hit threshold was -23.3%.
Then `O=C(NCC1CCS(=O)(=O)C1)Oc1ccccc1` (centres undefined), with -12.4%; and `Oc1c(N=NC(=S)Nc2ccccc2F)c2ccccc2n1Cc1ccc(Cl)cc1`, with -13.5%.
As to `CC(C)(C)Cc1nnc(NC(=O)c2ccco2)s1`, the activity change, less the hit threshold is -19.2%.
Turning to `CCC1(C(=O)O)NC(c2cc(OC)ccc2O)C2C(=O)N(Cc3ccccc3)C(=O)C21` (centres undefined), the activity change, less the hit threshold is -9.2%.
Turning to `O=S(=O)(NC(=S)NC1CCCCC1)c1ccc(Br)cc1`, the activity change, less the hit threshold was 5.4% (active).
As to `C=CCNC(=S)Nc1sc2c(c1C(=O)OCC)CC(C(C)C)OC2` (centres undefined), the activity change, less the hit threshold was 16.9% (active).
Regarding `Cc1cc(C)c(S(=O)(=O)c2ccccc2)c(OC(=O)c2c(F)cccc2Cl)n1`, the activity change, less the hit threshold is -22%.
For `CC(C)N(Cc1ccccc1)C(=S)NC(=O)C1(C)CC1(Cl)Cl` (centres undefined) the value was 32.4% (active); for `COc1cc2c(cc1OC)CN(C(=O)c1sccc1C)CC2`, -20.7%.
Take `Cc1ccc(-c2nc(N)s[n+]2-c2ccccc2)cc1`: the activity change, less the hit threshold was 11.3% (active).
For `CSCC[C@H](NC(=O)Nc1ccc(C)cc1C)C(=O)O`, the activity change, less the hit threshold is -12%.
Regarding `CCOC(=O)Cc1nc2ccccc2o1`, the activity change, less the hit threshold was -2.9%.
As to `Cc1cccc(N2CCN(C(=O)Cc3c(C(=O)O)[nH]c4ccc(Cl)cc34)CC2)c1C`, the activity change, less the hit threshold is 16.8% (active).
